Unmarked numbers belong to inactive results. Inconclusive results are not listed. Calls of active or inactive are those of the source. Unless noted, calls come from the whole dose curve; as a rule, active = well fitted curve in either direction with a large enough effect (not every such curve was filed as active); inconclusive = small, poorly fitted or top-dose-only effect, or another doubt; inactive = flat fitted curve, though single readings scatter.

The results in this text go back to PubChem BioAssay (NCATS).

Test [1] addresses Lysosomal acid glucosylceramidase (Homo sapiens) (UniProt P04062). In words: Glucocerebrosidase-p2 (AID 348; in the data active = potency below about 10 µM; note: potency is the fitted concentration of half-maximal effect). The conditions noted are these: purified GBA, blue fluorogenic substrate, 40 min. In outline: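 Compounds titrated from 0.6 nM upwards against 0.2 nM enzyme in pH 5.9 citric acid/KH2PO4, taurocholate, tween-20; blue fluorogenic substrate 80 uM, 40 min room temperature, stopped and read Ex 365/Em 440 for AC50.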

The nature of test [2]: AP1 Signaling Pathway (AID 357).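 Note: ME-180 reporter cells stimulated with EGF at its EC50 level; % is set by controls: 0 for no effect and ±100 for the full control effect.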 The conditions noted are these: ME-180 AP-1-bla reporter, EGF-induced, beta-lactamase ratio, 5 h; at 7.69 µM (top of the series) unless noted. In outline:
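In this screen, ME-180 cells in Opti-MEM with 0.5% dialyzed FBS received EC50 EGF and compound titrations for 5 h. AP-1 reporter beta-lactamase was detected via CCF4 ratio, giving AC50 for positive and negative modulators.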

The target in test [3] is Cytochrome P450 1A2 (Homo sapiens) (UniProt P05177). In words: p450-cyp1a2 (AID 410; calls by dose curve; note: potency is the fitted concentration of half-maximal effect;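 for activity change, negative = inhibition: -100% = full effect of reference inhibitor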). The conditions noted are these: recombinant CYP1A2, luciferin-ME demethylation, luminescence; series mostly up to 11.4 µM. A digest of the protocol:
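Luminescent readout of luciferin formed from Luciferin-ME by human CYP1A2; data normalized against complete inhibition by 57 uM furafylline. Enzyme 20nM, substrate 100uM at Km, 100mM KPO4 buffer, 60 min reaction at room temperature.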

Test [4] can be described thus: NFAT Signaling Pathway (AID 444).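 Note: carbachol stimulus at about its EC50 of 1 µM final; % is set by controls: 0 for no effect and ±100 for the full control effect.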 The conditions noted are these: Jurkat NFAT-bla M1, carbachol, beta-lactamase ratio, 5 h; at 7.69 µM (top of the series) unless noted. In outline:
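Jurkat cells carrying an NFAT-driven β-lactamase reporter and co-transfected muscarinic M1 receptor were treated with compound plus carbachol (1 uM final, an EC50 level) for 5 h at 37 °C. CCF4 loading followed for 1 h at RT; 460/530 nm ratio gave %activity.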

Test [5] is described as follows: Stat Signaling Pathway (AID 446).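 Note: ME-180 cervical cancer cells given 40 pM IL-6 alongside compound; SIE-controlled beta-lactamase reporter measured as 460/530 nm FRET emission ratio; % is set by controls: 0 for no effect and ±100 for the full control effect.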 The conditions noted are these: ME-180 SIE beta-lactamase reporter, IL-6 stimulated, 5 h; at 7.69 µM (top of the series) unless noted. In outline: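 ME-180 SIE-bla cells; overnight plating; cpd + IL-6 40 pM, 5 h, 37 C; LiveBLAzer 2.5 h RT; 460/530 nm emission ratio. Normalized to 300 pM IL-6 and 125 nM JAK inhibitor controls.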
The target of test [6] is Glucocorticoid receptor (Homo sapiens) (UniProt P04150). The test can be described thus: GR-GFP Redistribution (AID 450;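 active = compounds whose dose series gives a full or clear partial fitted curve of increased nuclear translocation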; note: potency is the fitted concentration of half-maximal effect). The conditions noted are these: U2OS GR-GFP nuclear translocation, laser cytometry, 2 h.
Glucocorticoid receptor (Homo sapiens), sequence (P04150 whole entry, looked up): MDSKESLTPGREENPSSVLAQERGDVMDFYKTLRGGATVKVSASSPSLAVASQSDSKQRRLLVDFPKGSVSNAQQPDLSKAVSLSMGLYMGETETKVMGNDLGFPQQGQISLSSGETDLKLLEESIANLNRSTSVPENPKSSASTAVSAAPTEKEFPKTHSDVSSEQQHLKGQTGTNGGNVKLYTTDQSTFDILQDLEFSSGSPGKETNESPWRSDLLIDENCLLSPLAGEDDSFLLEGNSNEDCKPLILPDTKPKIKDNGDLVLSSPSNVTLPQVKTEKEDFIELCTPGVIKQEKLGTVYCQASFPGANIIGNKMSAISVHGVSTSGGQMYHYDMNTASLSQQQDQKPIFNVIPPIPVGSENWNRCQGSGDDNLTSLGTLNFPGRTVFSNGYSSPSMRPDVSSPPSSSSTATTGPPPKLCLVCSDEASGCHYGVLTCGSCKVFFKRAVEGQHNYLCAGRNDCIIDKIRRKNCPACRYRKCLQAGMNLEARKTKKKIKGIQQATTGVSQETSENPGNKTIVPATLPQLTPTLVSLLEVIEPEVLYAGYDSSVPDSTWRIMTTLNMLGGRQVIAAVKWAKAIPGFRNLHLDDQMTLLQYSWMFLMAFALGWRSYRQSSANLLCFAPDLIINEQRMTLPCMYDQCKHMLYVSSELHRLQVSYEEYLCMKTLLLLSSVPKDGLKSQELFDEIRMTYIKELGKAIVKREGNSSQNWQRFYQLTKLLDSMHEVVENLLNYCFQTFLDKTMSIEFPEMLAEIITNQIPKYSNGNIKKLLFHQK
Test [7] shares this target. In words: GR-EFC Redistribution (AID 451; calls by dose curve; note: potency is the fitted concentration of half-maximal effect). The conditions noted are these: CHO-K1 GR-EFC translocation, beta-gal luminescence, 2 h. In outline:
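CHO-K1 cells stably expressing nuclear-localized β-gal enzyme acceptor and GR fused C-terminally to the enzyme donor fragment; ligand-driven nuclear translocation restores β-gal by complementation. Compounds titrated up to 46 uM final, 2 h at 37 °C; luminescence read.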

Test [8] addresses Mitogen-activated protein kinase 10 (Mus musculus) (UniProt Q61831). The test can be described thus: JNK3 AlphaScreen Assay (AID 530).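 Note: kinase came from lysate of stimulated human HepG2 cells; signal reports phosphorylation of biotinylated GST-cJun 1-79 at Ser73 with 10 µM ATP; % is set by controls: 0 for no effect and ±100 for the full control effect.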 The conditions noted are these: JNK3 lysate, c-Jun phosphorylation; series mostly up to 11.4 µM. In outline: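 Inhibitors reduce antibody binding to phosphorylated biotin-cJun, lowering AlphaScreen luminescence. Lysates from HepG2 cells pre-activated by IL-1beta plus TNF-alpha supplied JNK3; compounds were titrated.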

The target of test [9] is 3',5'-cyclic-AMP phosphodiesterase 4B (Homo sapiens) (UniProt Q07343). In words: qHTS Assay for Inhibitors of PDE-IV (AID 607; active = well fitted activation curve with a large enough effect in the main read-out, with a control signal flat, not every such curve was filed as active; note: % of control where 0% means no effect). The conditions noted are these: HEK293 ACTOne CNG channel cells, membrane potential fluorescence; series mostly up to 22.9 µM. In outline: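 ACTOne HEK293 cells carry a modified cAMP-gated CNG channel and express endogenous PDE4; plated 1000 cells/well, compounds up to 22.9 uM final. Membrane-potential dye fluorescence (ex 535/em 590) was read; parental cells received 10 uM forskolin + 100 uM RO 20-1724.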
3',5'-cyclic-AMP phosphodiesterase 4B (Homo sapiens), sequence (Q07343 whole entry, looked up): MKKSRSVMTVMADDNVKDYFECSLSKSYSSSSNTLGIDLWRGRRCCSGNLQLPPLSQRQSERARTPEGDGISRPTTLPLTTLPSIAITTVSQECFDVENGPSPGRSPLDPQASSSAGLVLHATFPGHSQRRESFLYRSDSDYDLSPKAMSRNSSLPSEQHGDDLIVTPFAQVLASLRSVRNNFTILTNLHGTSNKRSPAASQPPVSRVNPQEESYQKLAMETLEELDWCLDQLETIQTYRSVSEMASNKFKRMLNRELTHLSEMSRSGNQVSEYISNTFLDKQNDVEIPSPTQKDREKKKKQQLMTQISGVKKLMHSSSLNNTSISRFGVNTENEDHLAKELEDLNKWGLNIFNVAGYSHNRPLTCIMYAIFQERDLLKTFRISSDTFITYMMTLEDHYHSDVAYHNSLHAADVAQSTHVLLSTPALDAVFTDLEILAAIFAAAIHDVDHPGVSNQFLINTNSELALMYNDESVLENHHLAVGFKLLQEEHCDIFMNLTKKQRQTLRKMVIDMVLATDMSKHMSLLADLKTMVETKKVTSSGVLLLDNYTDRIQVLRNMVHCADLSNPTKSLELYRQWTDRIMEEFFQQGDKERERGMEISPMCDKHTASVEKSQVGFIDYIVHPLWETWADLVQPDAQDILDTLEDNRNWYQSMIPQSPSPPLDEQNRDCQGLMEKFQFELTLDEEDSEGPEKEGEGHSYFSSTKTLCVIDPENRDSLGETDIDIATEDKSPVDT

The target in test [10] is Cytochrome P450 2C19 (Homo sapiens) (UniProt P33261). In words: qHTS Assay for Inhibitors and Substrates of Cytochrome P450 2C19 (AID 899; active = well fitted inhibition curve with a large enough effect; note: nearly all actives have a fitted effect of over 60% in size; note: potency is the fitted concentration of half-maximal effect). The conditions noted are these: recombinant CYP2C19, luciferin-H EGE luminescence; series mostly up to 11.4 µM. In outline:
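Human CYP2C19 (5nM) with Luciferin-H EGE at 10uM (its KM) in 50mM KPO4 was preincubated with compound for 10 min at 37C. NADPH regeneration started a 60 min 37C reaction. Luciferin was read by luminescence, normalized to 57uM ketoconazole.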
(In general: Quantitative high-throughput screening tests each substance at several concentrations.)

Test [11] has as its target Cytochrome P450 2D6 (Homo sapiens) (UniProt P10635). In words: qHTS Assay for Inhibitors and Substrates of Cytochrome P450 2D6 (AID 891; active = well fitted inhibition curve with a large enough effect; note: nearly all actives have a fitted effect of over 60% in size; note: potency is the fitted concentration of half-maximal effect). The conditions noted are these: recombinant CYP2D6, luciferin-ME EGE luminescence; series mostly up to 11.4 µM. In outline: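 Human CYP2D6 (5 nM) with 30 uM Luciferin-ME EGE (at Km) in 100 mM KPO4, compound preincubated 10 min, then NADPH regeneration system for 60 min at room temperature. Luciferin read by luminescence; normalized to 1.43 uM quinidine.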

Cytochrome P450 1A2 (Homo sapiens), sequence (P05177 whole entry, looked up): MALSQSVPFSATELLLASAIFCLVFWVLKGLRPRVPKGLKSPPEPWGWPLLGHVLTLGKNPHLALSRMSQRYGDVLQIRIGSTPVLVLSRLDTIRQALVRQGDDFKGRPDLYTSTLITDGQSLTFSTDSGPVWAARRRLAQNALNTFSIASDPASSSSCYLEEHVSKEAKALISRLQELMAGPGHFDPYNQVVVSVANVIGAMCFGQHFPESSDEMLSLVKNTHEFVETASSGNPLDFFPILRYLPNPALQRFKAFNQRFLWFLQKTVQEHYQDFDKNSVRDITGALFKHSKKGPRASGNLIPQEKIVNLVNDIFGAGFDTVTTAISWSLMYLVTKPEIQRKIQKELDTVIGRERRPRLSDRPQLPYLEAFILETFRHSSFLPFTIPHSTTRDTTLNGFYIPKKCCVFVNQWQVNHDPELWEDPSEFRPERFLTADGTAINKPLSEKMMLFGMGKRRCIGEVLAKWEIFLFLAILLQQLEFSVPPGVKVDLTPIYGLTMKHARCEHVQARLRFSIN
Cytochrome P450 2C19 (Homo sapiens), sequence (P33261 whole entry, looked up): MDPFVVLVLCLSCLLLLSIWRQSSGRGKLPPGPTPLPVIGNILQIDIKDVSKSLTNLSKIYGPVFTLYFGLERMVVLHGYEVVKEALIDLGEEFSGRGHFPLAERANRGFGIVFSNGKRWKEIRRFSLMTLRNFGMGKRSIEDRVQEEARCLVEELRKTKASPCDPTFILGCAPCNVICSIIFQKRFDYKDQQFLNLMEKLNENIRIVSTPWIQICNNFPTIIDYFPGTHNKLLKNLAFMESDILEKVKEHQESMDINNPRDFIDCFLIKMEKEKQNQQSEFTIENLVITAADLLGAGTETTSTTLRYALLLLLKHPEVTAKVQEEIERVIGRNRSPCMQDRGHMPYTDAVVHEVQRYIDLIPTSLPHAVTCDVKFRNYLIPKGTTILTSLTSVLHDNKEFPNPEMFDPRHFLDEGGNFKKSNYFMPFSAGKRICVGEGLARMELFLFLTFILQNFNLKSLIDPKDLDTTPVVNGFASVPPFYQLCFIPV
Cytochrome P450 2D6 (Homo sapiens), sequence (P10635 whole entry, looked up): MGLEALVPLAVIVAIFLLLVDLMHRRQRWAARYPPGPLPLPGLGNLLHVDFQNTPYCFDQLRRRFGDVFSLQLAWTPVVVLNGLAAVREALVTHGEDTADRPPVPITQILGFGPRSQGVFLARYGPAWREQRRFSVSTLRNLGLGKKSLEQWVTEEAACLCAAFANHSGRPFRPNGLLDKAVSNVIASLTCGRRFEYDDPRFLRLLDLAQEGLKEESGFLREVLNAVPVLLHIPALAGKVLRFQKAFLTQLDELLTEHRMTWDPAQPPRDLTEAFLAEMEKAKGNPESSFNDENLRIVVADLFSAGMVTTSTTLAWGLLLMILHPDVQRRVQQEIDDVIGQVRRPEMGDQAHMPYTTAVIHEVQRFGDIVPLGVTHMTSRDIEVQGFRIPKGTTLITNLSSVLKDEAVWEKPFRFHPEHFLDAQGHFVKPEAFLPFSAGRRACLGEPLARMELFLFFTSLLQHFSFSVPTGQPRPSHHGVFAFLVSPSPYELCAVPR
Lysosomal acid glucosylceramidase (Homo sapiens), sequence (P04062 whole entry, looked up): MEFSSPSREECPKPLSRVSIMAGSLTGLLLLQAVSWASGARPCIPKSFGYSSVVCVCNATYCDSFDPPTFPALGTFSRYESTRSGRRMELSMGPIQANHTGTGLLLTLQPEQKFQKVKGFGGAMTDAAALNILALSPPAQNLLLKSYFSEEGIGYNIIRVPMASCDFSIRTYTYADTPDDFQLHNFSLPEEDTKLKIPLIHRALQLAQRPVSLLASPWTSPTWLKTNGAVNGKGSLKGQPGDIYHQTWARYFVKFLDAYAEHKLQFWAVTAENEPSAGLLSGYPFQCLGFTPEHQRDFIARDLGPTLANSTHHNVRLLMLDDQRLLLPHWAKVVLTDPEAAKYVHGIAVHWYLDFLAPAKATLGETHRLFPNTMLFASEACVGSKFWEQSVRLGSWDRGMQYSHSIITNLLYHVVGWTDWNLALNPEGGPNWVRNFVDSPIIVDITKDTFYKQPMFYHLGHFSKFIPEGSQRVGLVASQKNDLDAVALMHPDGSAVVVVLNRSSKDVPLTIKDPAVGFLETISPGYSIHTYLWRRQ

Consider `O=C(N[C@@]1(C(=O)O)C[C@@H]1c1ccccc1)c1ccccc1`, for which the Potency in test [1] is greater than 11.4 µM; in test [6], greater than 46 µM; in [7] it was greater than 9.22 µM. For the same compound, the activity change, negative = inhibition in [2] was 7.86%; in [4] it was 18.8%. Further, the Potency entry in [3], in [8], in test [9] and in test [10] was “inactive” in each case. The activity, negative = inhibition in test [5] was 10.3%.

Take `CC1(C)[C@@H]2CC[C@@](C)(C2)[C@H]1OC(=O)c1ccccc1C(=O)O`: the Potency in test [1] was greater than 11.4 µM; in [6] it was greater than 46 µM; in [7], greater than 9.22 µM. The activity change, negative = inhibition was -1.12% in [2] and 4.7% in test [4]. The Potency entry in [3], in [8], in test [9], in test [11] and in test [10] was “inactive” each time. Moreover, the activity, negative = inhibition in test [5] was -3.05%.

In the case of `S=c1c2[nH]cnc2ncn1CCSc1ncnc2nc[nH]c12`, the Potency in test [1] is greater than 11.4 µM; in [6] it was greater than 46 µM; in test [7], greater than 9.22 µM. Further, the values for the activity change, negative = inhibition in test [2] and in [4] were -5.47% and 23.1%, respectively. The Potency result in test [3], in test [8], in test [9] and in test [10] was “inactive” in each case. Besides, the activity, negative = inhibition in test [5] was 7.7%.

As to `O=C(SCc1cccc2ccccc12)c1ccc(Cl)cc1`, the Potency was greater than 11.4 µM in test [1]; 0.794 µM (active) in [3]; greater than 46 µM in [6]; greater than 9.22 µM in [7]; 1.58 µM (active) in [10]. For the same compound, the activity change, negative = inhibition in test [2] was 9.24%; in [4], -5.94%. In addition, the activity, negative = inhibition in [5] is 7%. Besides, the Potency result in [8] and in test [9] was “inactive” in each case.

Consider `O=C1c2ccccc2C(=O)N1CCCSc1ccccc1`, for which the Potency in test [1] was greater than 11.4 µM; in test [3], 1 µM (active); in test [6], greater than 46 µM; in [7] it was greater than 9.22 µM; in test [10], 0.631 µM (active). Besides, the activity change, negative = inhibition in [2] is -13.4%; in test [4], 1.88%. The activity, negative = inhibition in test [5] was -7.77%. Further, the Potency result in test [8] and in [9] was “inactive” throughout.

Turning to `O=C(O)C1(C(=O)O)CCN(S(=O)(=O)c2ccccc2)CC1`, the results for the Potency in test [1], in test [6] and in test [7] were greater than 11.4 µM, greater than 46 µM and greater than 9.22 µM, respectively. Moreover, the values for the activity change, negative = inhibition in [2], in [3] and in test [4] were -0.169%, 14% [at 2.29 µM] and 5.93%, respectively. For the same compound, the activity, negative = inhibition in [5] is 11.9%. The Potency result in test [8], in test [9] and in [11] was “inactive” in each case.

As to `Clc1ccc2c(N3CCC(CCC4CCN(c5ncnc6cc(Cl)ccc56)CC4)CC3)ncnc2c1`, the Potency in test [1] is greater than 11.4 µM; in test [3], 3.16 µM (active); in [6], greater than 46 µM; in [7] it was greater than 9.22 µM; in test [11], 0.794 µM (active). The activity change, negative = inhibition in test [2] is 0.285%; in test [4], 0.959%. Further, the activity, negative = inhibition in test [5] is 0.136%. In addition, the Potency result in test [8] and in [9] was “inactive” in each case.

For the compound `Cc1cn([C@H]2C[C@H](O)[C@@H](COC(N)=O)O2)c(=O)[nH]c1=O`, the Potency is greater than 11.4 µM in [1], greater than 46 µM in test [6] and greater than 9.22 µM in test [7]. For the same compound, the results for the activity change, negative = inhibition in test [2], in test [3] and in test [4] were 2.02%, -14.6% [at 2.29 µM] and 0.228%, respectively. For the same compound, the activity, negative = inhibition in test [5] was 6.97%. Further, the Potency entry in [8], in test [9] and in [11] was “inactive” each time.

With `Cn1c(=O)c2[nH]c(CCCCc3nc4ccccc4[nH]3)nc2n(C)c1=O`, the Potency is greater than 11.4 µM in test [1], greater than 46 µM in test [6] and greater than 9.22 µM in test [7]. Moreover, the activity change, negative = inhibition in test [2] was -12.7%; in [4], 25%. Further, the Potency entry in test [3], in [8], in test [9], in test [11] and in test [10] was “inactive” in each case. The activity, negative = inhibition in test [5] is 5.57%.

As to `CN1CCc2[nH]nc(-c3n[nH]c4c3CN(C)CC4)c2C1`, the results for the Potency in test [1], in test [6] and in test [7] were greater than 11.4 µM, greater than 46 µM and greater than 9.22 µM, respectively. For the same compound, the results for the activity change, negative = inhibition in test [2] and in [4] were 3.96% and 4.1%, respectively. Moreover, the Potency entry in test [3], in test [8], in [9] and in test [10] was “inactive” each time. Also, the activity, negative = inhibition in [5] was 2.92%.

As for `CC[C@H](C(=O)c1cccs1)C(O)(C(F)(F)F)C(F)(F)F`, the Potency in [1] was greater than 11.4 µM; in [6] it was greater than 46 µM; in test [7], greater than 9.22 µM; in test [11], 3.16 µM (active). Also, the activity change, negative = inhibition was -7.57% in test [2], -17.5% [at 2.29 µM] in test [3] and 20.8% in test [4]. Moreover, the activity, negative = inhibition in test [5] is -6.19%. The Potency result in [8] and in [9] was “inactive” throughout.

As to `COc1ccc(NC(=S)Nc2ccccc2)cc1`, the Potency in test [1] is greater than 11.4 µM; in test [3], 1.26 µM (active); in test [6], greater than 46 µM; in test [7], greater than 9.22 µM; in test [10], 2 µM (active). The activity change, negative = inhibition is 0.508% in test [2] and 6.45% in test [4]. Moreover, in [5], the activity, negative = inhibition is 10.3%. Further, the Potency entry in [8] and in test [9] was “inactive” each time.

For the compound `N#CC(C#N)=CNCCN1CCN(C=C(C#N)C#N)CC1`, the Potency in test [1] was greater than 11.4 µM; in [6] it was greater than 46 µM; in test [7], greater than 9.22 µM. For the same compound, the activity change, negative = inhibition in test [2] is 2.96%; in test [3] it was -15.5% [at 2.29 µM]; in test [4], 2.39%. For the same compound, in test [5], the activity, negative = inhibition was 3.44%. Moreover, the Potency result in [8], in [9] and in test [10] was “inactive” each time.

As for `O=S(=O)(O)c1ccc(N=Nc2ccccc2)cc1`, the Potency in test [1] was greater than 11.4 µM; in [6], greater than 46 µM; in test [7] it was greater than 9.22 µM. The values for the activity change, negative = inhibition in test [2] and in [4] were -9.23% and 7.04%, respectively. For the same compound, the Potency entry in [3], in test [8], in test [9] and in [11] was “inactive” in each case. In addition, in [5], the activity, negative = inhibition was 0.896%.

For the compound `CC[C@H]1CN(C)[C@H]2Cc3c([nH]c4ccccc34)C(=O)C[C@H]1[C@H]2C(=O)OC`, the results for the Potency in [1], in [6] and in test [7] were greater than 11.4 µM, greater than 46 µM and greater than 9.22 µM, respectively. The activity change, negative = inhibition is -2.14% in test [2] and 11.7% in [4]. For the same compound, the Potency entry in test [3], in [8], in [9] and in test [11] was “inactive” in each case. For the same compound, the activity, negative = inhibition in test [5] was 8.84%.
